We go through 19 compounds from PubChem BioAssay (NCATS).

Experiment [1] in a line: Viability qHTS for spleen associated tyrosine kinase inhibitor (SYKi) naive MV4-11 cells (AID 1963823). Also: nearly all actives have a fitted effect of over 40% in size. Put shortly:
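qHTS, SYK inhibitor-naive MV4-11; 500 cells/well; 72 hr compound exposure, 37 C; CellTiter-Glo added, 10 min RT; luminescence read.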
For orientation: In qHTS, concentration-response curves come from the screen itself.

Experiment [2] in a line: Quantitative highthroughput screen to assess conditional lethalithy of NOMO1 cells grown in RPMI1640 with untreated serum (RPMI+s) (AID 1963876). Also: nearly all actives have a fitted effect of over 35% in size.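 As to Viability: 100% = DMSO wells and 0% = empty wells without cells.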 In outline: (§1)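 Each medium arm—HPLM with 10% dialyzed FBS, or RPMI1640 with 5 mM glucose and 10% untreated or dialyzed FBS—was screened against an 11-point, 3-fold compound titration for 48 h at 37 °C, with CellTiter-Glo luminescence as endpoint.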

Experiment [3] in a line: Quantitative highthroughput screen to assess conditional lethalithy of NOMO1 cells grown in RPMI1640 with dialyzed fetal bovine serum (RPMI+ds) (AID 1963877). Also: nearly all actives have a fitted effect of over 30% in size.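 As to Viability: series mostly up to about 46 µM; 100% = DMSO control wells and 0% = empty wells.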 Put shortly:
as §1

Experiment [4] is described as follows: Quantitative highthroughput screen to assess conditional lethalithy of NOMO1 cells grown in Human Plasma-Like Medium with dialyzed fetal bovine serum (HPLM+ds) (AID 1963878). Also: nearly all actives have a fitted effect of over 35% in size.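 As to Viability: 100% = DMSO wells and 0% = empty wells on each plate.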 In outline: as §1
The nature of experiment [5]: Quantitative highthroughput screen to assess conditional lethalithy of P12 Ichikawa cells grown in Human Plasma-Like Medium with dialyzed fetal bovine serum (HPLM+ds) (AID 1963879). Also: nearly all actives have a fitted effect of over 35% in size. As to Viability: series mostly up to about 46 µM. The following applies: Potency: viability. Put shortly:
as §1

The nature of experiment [6]: Quantitative highthroughput screen to assess conditional lethalithy of P12 Ichikawa cells grown in RPMI1640 with dialyzed fetal bovine serum (RPMI+ds) (AID 1963880). Also: nearly all actives have a fitted effect of over 35% in size.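 As to Viability: 100% = DMSO wells and 0% = empty wells on each plate.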 The following applies: Potency: P12-Ichikawa viability. Put shortly:
as §1

Experiment [7] can be described thus: Quantitative highthroughput screen to assess conditional lethalithy of P12 Ichikawa cells grown in RPMI1640 with untreated serum (RPMI+s) (AID 1963881). Also: nearly all actives have a fitted effect of over 35% in size.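 As to Viability: series mostly up to about 46 µM; 100% = DMSO wells and 0% = empty wells without cells.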 As to conditions: Potency: viability. Put shortly:
as §1

Experiment [8] is described as follows: Quantitative highthroughput screen to assess conditional lethalithy of SEM cells grown in RPMI1640 with unreated serum (RPMI+s) (AID 1963883). Also: nearly all actives have a fitted effect of over 35% in size.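 As to Viability: 100% = DMSO wells and 0% = empty wells without cells.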 In outline: as §1
Experiment [9] is described as follows: Quantitative highthroughput screen to assess conditional lethalithy of SEM cells grown in RPMI1640 with dialyzed fetal bovine serum (RPMI+ds) (AID 1963884). Also: nearly all actives have a fitted effect of over 35% in size.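 As to Viability: series mostly up to about 46 µM; 100% = DMSO control wells and 0% = empty wells without cells.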 In outline: as §1
Experiment [10] can be described thus: Cellular viability qHTS for adrenocortical cancer (ACC) cell line SW-13 (AID 1963989). Also: nearly all actives have a fitted effect of over 65% in size.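 As to activity (max response): cells grown in serum-free medium with ITS supplement; % is scaled to controls: 0 for no effect and ±100 for the full control effect.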 As to conditions: SW-13 ACC cells viability, CellTiter-Glo, 48 h; activity (max response): stronger effect = lower value. In outline: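 Viability was read as CellTiter-Glo luminescence after 48 h compound treatment (up to 46 uM final) of SW-13 cells grown serum-free; titration curves were fit with a four-parameter logistic model to give IC50 and efficacy.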

Experiment [11] is described as follows: Cellular viability qHTS for adrenocortical cancer (ACC) cell line NCI-H295R (AID 1963990). Also: nearly all actives have a fitted effect of over 60% in size. Put shortly:
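CellTiter-Glo ATP luminescence, read 48 h after compound addition, measured viability of NCI-H295R adrenocortical cells grown serum-free with ITS. Final concentrations spanned up to 46 uM. Data normalized to DMSO and doxorubicin, fitted for IC50 and maximal response.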

The nature of experiment [12]: Quantitative highthroughput screen to assess conditional lethalithy of SEM cells grown in Human Plasma-Like Medium with dialyzed fetal bovine serum (HPLM+ds) (AID 1963882). Also: nearly all actives have a fitted effect of over 35% in size. As to Viability: series mostly up to about 46 µM. Put shortly: as §1

Where “and” joins values, the source holds several entries; their conditions need not be identical. Equal entries are not always repeated. Results filed as inconclusive are left out. Unmarked numbers belong to inactive results. Calls of active or inactive are those of the source. Calls follow the shape of the dose curve; as a rule, active = well fitted curve in the direction sought with a large enough effect; inconclusive = small, poorly fitted or top-dose-only effect, or another doubt; inactive = no such curve, though single readings can be large; an effect the other way counts as inactive or inconclusive.
Potency is read from the fitted curve at half-maximal effect.

Consider `O=C1c2cccc(O)c2C(=O)c2c(O)cc(CO)cc21`, for which, in experiment [1], the Potency was 8.33 µM (active). Further, the Potency result in experiment [2], in experiment [3], in [4], in [5], in experiment [6] and in experiment [7] was “inactive” in each case. The Potency result in experiment [8], in experiment [9] and in experiment [11] was “inactive” each time. Also, the activity (max response) in [10] is 13.5%.

For the compound `Cc1cccc(Nc2ccncc2S(=O)(=O)NC(=O)NC(C)C)c1`, the Potency entry in experiment [1], in experiment [2], in experiment [3], in experiment [5], in [6] and in experiment [7] was “inactive” in each case. For the same compound, the Potency result in [12], in experiment [8] and in experiment [9] was “inactive” in each case. Moreover, the activity (max response) in [10] is -3.35%.

For the compound `Cc1c(CCOc2ccc(C(=O)O)cc2)c2cc(Cl)ccc2n1C(c1ccccc1)c1ccccc1`, the Potency result in [1], in [2], in experiment [3], in experiment [4], in [7] and in experiment [12] was “inactive” throughout. Besides, the Potency result in experiment [9] and in experiment [11] was “inactive” each time. In addition, the Potency in [5] was 14.8 µM (active). For the same compound, the activity (max response) in experiment [10] was -0.782%.

Turning to `CC1(C)Cc2c(sc(NC(=S)NC(=O)c3ccccc3)c2C(=O)O)CO1`, in experiment [1], the Potency is 14.8 µM (active). Moreover, the Potency entry in experiment [2], in experiment [3], in [4], in experiment [5], in experiment [6] and in experiment [7] was “inactive” in each case. In addition, the Potency entry in experiment [8], in experiment [9] and in experiment [11] was “inactive” in each case. Also, the activity (max response) in experiment [10] is 11%.

Take `Cc1ccccc1C(OCCN(C)C)c1ccccc1` (stereo unspecified): the Potency result in experiment [1], in experiment [2], in experiment [3], in [5], in experiment [7] and in [12] was “inactive” in each case. Also, the Potency entry in [8] and in experiment [9] was “inactive” each time. The activity (max response) in experiment [10] was 14.3%.

On to `Nc1ccccc1NC(=O)c1ccc(CNC(=O)OCc2cccnc2)cc1`, for which the Potency was 651 nM (active) and 742 nM (active) in [1]; 2.64 µM (active) in experiment [2]; 1.66 µM (active) in experiment [3]; 1.32 µM (active) in [4]; 2.35 µM (active) in [5]; 2.35 µM (active) in experiment [6]. Besides, the Potency was 2.64 µM (active) in experiment [7]; 0.833 µM (active) in [12]; 0.743 µM (active) in experiment [9]; 11.2 µM (active) in experiment [10]; 2 µM (active) in [11].

For `N[C@@H](CC(=O)N1CCn2c(nnc2C(F)(F)F)C1)Cc1cc(F)c(F)cc1F`, the Potency entry in experiment [1], in [2], in experiment [3], in experiment [4], in experiment [5] and in experiment [6] was “inactive” throughout. The Potency entry in experiment [7] and in experiment [11] was “inactive” throughout. The activity (max response) in [10] was -2.25%.

For `Cc1cnc(-c2cc(N3CCN(C(=O)CCS(C)(=O)=O)CC3)ncc2Cl)c(C)c1`, the Potency entry in experiment [1], in experiment [2], in experiment [3], in experiment [6], in experiment [7] and in experiment [12] was “inactive” each time. For the same compound, the Potency entry in experiment [8], in experiment [9] and in [11] was “inactive” in each case. For the same compound, in experiment [10], the activity (max response) was -0.258%.

Regarding `COc1cc(C)c(Sc2cnc(NC(=O)c3ccc(CNC(C)C(C)C)cc3)s2)cc1C(=O)N1CCN(C(C)=O)CC1` (stereo unspecified), the Potency is 5.25 µM (active) and 5.17 µM (active) in experiment [1]; 7.43 µM (active) in [12]; 5.26 µM (active) in [8]; 5.26 µM (active) in experiment [9]; 17.8 µM (active) in experiment [10]; 7.94 µM (active) in experiment [11]. Besides, the Potency result in experiment [2], in experiment [3] and in experiment [5] was “inactive” each time.

In the case of `O=C1CCCC(=O)C1C(=O)c1ccc(C(F)(F)F)cc1[N+](=O)[O-]`, the Potency result in experiment [1], in [2], in [3], in experiment [5], in [6] and in [7] was “inactive” in each case. The Potency entry in experiment [12], in experiment [8] and in [9] was “inactive” each time. Moreover, the activity (max response) in experiment [10] is 6.97%.

As to `CCCn1c(=O)c2[nH]c(C34CC5CC3C[C@@H](C5)C4)nc2n(CCC)c1=O`, the Potency in [1] was 18.6 µM (active). Also, the Potency entry in experiment [2], in [3], in experiment [4], in experiment [5], in experiment [6] and in [7] was “inactive” in each case. Besides, the Potency entry in experiment [12] and in [11] was “inactive” each time. For the same compound, the activity (max response) in experiment [10] is -4.88%.

`O=C(O)C(O)Cc1ccc(O)c(O)c1` (stereo unspecified): the Potency in experiment [1] was 17.1 µM (active); in experiment [3], 13.2 µM (active). Further, the Potency entry in [2], in experiment [5], in experiment [6], in experiment [7] and in [11] was “inactive” in each case.

On to `NC(=O)c1noc([C@H](CCCC2CCCCC2)CC(=O)NO)n1`, for which the Potency in [1] was 8.2 µM (active); in experiment [2], 16.6 µM (active); in [3], 23.5 µM (active); in [4], 18.7 µM (active); in experiment [7], 18.7 µM (active); in [12], 18.7 µM (active). The Potency in experiment [9] is 18.7 µM (active).

Consider `CCC[C@H]1C[C@H](C(=O)N[C@@H]([C@@H]2O[C@@H](SC)[C@@H](O)[C@@H](O)[C@@H]2O)[C@H](C)Cl)N(C)C1`, for which the Potency entry in [1], in [2], in experiment [3], in experiment [4], in experiment [12] and in experiment [8] was “inactive” throughout. Further, in experiment [9], the Potency result is “inactive”.

For the compound `O=C(NCCS(=O)(=O)c1ccc(C(F)(F)F)cn1)c1ccc(Cl)cc1`, the Potency entry in experiment [1], in [2], in experiment [3], in experiment [4], in experiment [5] and in [6] was “inactive” each time. The Potency entry in experiment [7], in experiment [12], in [8] and in experiment [11] was “inactive” in each case.

As for `O=C(O)c1cccnc1Nc1cccc(C(F)(F)F)c1`, the Potency entry in experiment [1], in experiment [2], in experiment [3], in [4], in experiment [6] and in experiment [7] was “inactive” throughout. Moreover, the Potency entry in experiment [12] was “inactive”.

In the case of `O=C(O)CCNC(=O)c1ccc(N=Nc2ccc(O)c(C(=O)O)c2)cc1`, the Potency result in experiment [1], in experiment [2], in [3], in [5], in experiment [6] and in experiment [7] was “inactive” in each case. Further, the Potency result in experiment [12], in experiment [8], in experiment [9] and in experiment [11] was “inactive” each time. Besides, the activity (max response) in experiment [10] is 4.01% and 3.9%.

As for `CS(=O)(=O)c1ccc(C2=C(c3ccccc3)C(=O)OC2)cc1`, the Potency entry in [1], in experiment [2], in experiment [3], in experiment [5], in experiment [7] and in [11] was “inactive” in each case. In addition, the Potency in [8] was 16.6 µM (active); in [9] it was 10.5 µM (active). The activity (max response) in experiment [10] was -9.09%.

As to `Cc1ncc([N+](=O)[O-])n1CC(C)O` (stereo unspecified), the Potency entry in experiment [1], in [2], in experiment [3], in experiment [5], in experiment [6] and in experiment [7] was “inactive” each time. The Potency result in [11] was “inactive”. Besides, in experiment [10], the activity (max response) was -11%.
